Screening data as filed in PubChem.
TNAP act DEA: activators of human TNAP at intermediate phosphate acceptor | 64,000 tested, under 10 active | purified TNAP, CDP-star luminescence, 100 mM DEA, 30 min; stronger effect = higher value; scale: 0 levamisole-inhibited, 1 vehicle-only enzyme | P05186 | activation factor at 20 µM | AID 813;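 active means activation factor of at least 2 at 20 µM, relative to controls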
Cav32 inh: blocks human Cav3.2 T-type calcium channel. O95180. Cav3.2-expressing cells, Fluo-4 calcium fluorescence FDSS; stronger effect = lower value. B-score at 10 µM. actives 4% (n = 100,000). AID 449739;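 active means single-dose well whose peak fluorescence ratio is a statistical outlier from its plate by either plate-standardised score or position-corrected B-score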
hDAT+cocaine: human DAT dopamine uptake with cocaine, either direction | B-score at 10 µM | Q01959 | actives 1.3% (n = 110,000) | LLC-PK1 hDAT cells, [14C]-dopamine uptake with cocaine IC80; actives deviate in either direction;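 active means Z score or B-score, a plate-position-corrected score, falls beyond the plate's 99.7% confidence bounds, in either direction; inactive means both scores lie inside the 99.7% bounds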;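 further: scored against the spread of the other compound wells on the same plate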
Target sequence (Q01959 whole entry, looked up): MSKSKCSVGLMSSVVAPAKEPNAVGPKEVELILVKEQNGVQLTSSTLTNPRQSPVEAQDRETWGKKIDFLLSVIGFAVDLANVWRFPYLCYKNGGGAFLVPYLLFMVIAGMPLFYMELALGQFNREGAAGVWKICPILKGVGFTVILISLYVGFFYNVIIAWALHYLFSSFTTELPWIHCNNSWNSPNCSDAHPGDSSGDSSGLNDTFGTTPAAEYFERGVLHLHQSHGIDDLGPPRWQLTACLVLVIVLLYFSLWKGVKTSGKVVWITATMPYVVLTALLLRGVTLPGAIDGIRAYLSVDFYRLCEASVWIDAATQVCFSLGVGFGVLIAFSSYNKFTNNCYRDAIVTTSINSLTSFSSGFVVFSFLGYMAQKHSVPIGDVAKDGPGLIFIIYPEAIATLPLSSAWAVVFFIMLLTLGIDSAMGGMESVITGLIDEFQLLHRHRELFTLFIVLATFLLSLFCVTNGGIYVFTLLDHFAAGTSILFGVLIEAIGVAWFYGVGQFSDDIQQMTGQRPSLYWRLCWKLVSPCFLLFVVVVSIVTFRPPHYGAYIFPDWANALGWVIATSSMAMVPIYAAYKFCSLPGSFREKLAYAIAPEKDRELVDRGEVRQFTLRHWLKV
PostGolgi yeast: growth inhibition of a yeast mutant, post-Golgi transport screen; AID 739; post-Golgi transport phenotypic cell assay; inhibition, % at 10 µM; actives 0.9% (n = 98,000);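 further: yeast cells grown in 1536-well plates; yeast grown about 18 h at 30C before absorbance read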
PostGolgi ctrl: inhibits growth of the yeast control strain | efflux-deficient yeast background strain, growth absorbance A615, 16 h | inhibition, % at 10 µM | actives 5% (n = 98,000)
Smad3 inh: inhibitors of human Smad3 transcription factor binding; P84022; TR-FRET Smad3/Dy647-FoxH1 peptide binding, europium anti-His; inhibition, % at 25 µM; actives 0.29% (n = 88,000); AID 630;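 active means compounds that reduce the energy-transfer binding signal between the protein and its labelled peptide by more than half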;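 further: 0% = Smad3 plus labelled peptide maximal FRET and 100% = peptide-only background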
Active calls of the source: *. Shown are actives, neighbours in structure and some others; about 8.7% of the full set was active somewhere. Unless noted, no stated cut-off is given here; in the data, active means inhibition above about 30%; inactive means the rest.

How did CC1CN(C(=O)/C=C/c2cccc([N+](=O)[O-])c2)CC(C)O1 (configuration not stated) do in these assays?
Cav32 inh: 0.0354; hDAT+cocaine: -0.45

Results for CN(C1=NC(=O)C(CC(=O)Nc2ccc(Br)cc2)S1)c1ccc(O)cc1 (configuration not stated) ?
TNAP act DEA: 0.9; Cav32 inh: 0.0747; hDAT+cocaine: -4.01*; PostGolgi yeast: -3.8; PostGolgi ctrl: -8.3; Smad3 inh: -5.5

How did COc1ccc(S(=O)(=O)NCCSCc2cccs2)cc1 do in these assays?
TNAP act DEA: 0.8; Cav32 inh: -5.18; hDAT+cocaine: -1.42; PostGolgi yeast: 4.8; PostGolgi ctrl: 18.4; Smad3 inh: 9.9

Results for Cc1ccc(/C=C/C2=NN(Cc3ccc(Cl)c(Cl)c3)C(=O)CC2)cc1 ?
Cav32 inh: -0.86; hDAT+cocaine: -0.195; PostGolgi yeast: -1.2; PostGolgi ctrl: 43.7*; Smad3 inh: -1.6

How did O=C(c1cn(-c2ccccc2)nc1-c1ccncc1)N1CCCCC1 do in these assays?
TNAP act DEA: 0.9; Cav32 inh: 1.04; hDAT+cocaine: 0.289; PostGolgi yeast: -5.6; PostGolgi ctrl: 5.5; Smad3 inh: 16.0

What do the screens show for `CCOc1ccc(C(C)=O)cc1N1C(=O)C2C3C=CC(C3=C(C)C)C2C1=O` (configuration not stated)?
TNAP act DEA: 1; Cav32 inh: -1.25; PostGolgi yeast: 7.2; PostGolgi ctrl: 3.5

Results for Cc1ccc(OC(=O)c2cccc(C(=O)Oc3ccc(C)cn3)n2)nc1 ?
TNAP act DEA: 1.1; Cav32 inh: 0.825; hDAT+cocaine: -8.02*; PostGolgi yeast: 3.1; PostGolgi ctrl: -6.3; Smad3 inh: -8.0

Results for Cc1ccc(Cn2ccc(NC(=O)c3cc(-c4ccccc4)on3)n2)cc1 ?
TNAP act DEA: 0.9; Cav32 inh: -0.0443; hDAT+cocaine: -1.37; PostGolgi yeast: -1.7; PostGolgi ctrl: 0.0; Smad3 inh: -6.2

Results for COC(=O)C1=C(COc2ccc(F)cc2)NC(=O)NC1c1ccc(C)cc1C (configuration not stated) ?
Cav32 inh: -2.32; hDAT+cocaine: 0.0442; PostGolgi yeast: 12.2; PostGolgi ctrl: 25.2

How did CCOC(=O)CSc1cc(CSc2ccccc2)nc(-c2ccccc2)n1 do in these assays?
Cav32 inh: -1.07; hDAT+cocaine: -0.122; PostGolgi yeast: -2.2; PostGolgi ctrl: 0.3

What do the screens show for `Cc1cc(C)cc(NCC(=O)Nc2c(C)cccc2C)c1`?
TNAP act DEA: 0.9; Cav32 inh: -0.035; hDAT+cocaine: -0.931; PostGolgi yeast: 2.9; PostGolgi ctrl: 37.1*; Smad3 inh: 5.8

Results for CCC1(CC)Cc2ccccc2-c2nc(CN3CCOCC3)[nH]c(=O)c21 ?
TNAP act DEA: 1.1; Cav32 inh: -0.676; hDAT+cocaine: 0.176; PostGolgi yeast: -6.9; PostGolgi ctrl: 12.0; Smad3 inh: 6.1

Results for CC(=O)N1c2ccccc2C(C)(C)C2CCC(C)CC21 (configuration not stated) ?
Cav32 inh: -4.58*; hDAT+cocaine: -0.467; Smad3 inh: -17.7

Results for COc1c(N2CCN(C(=S)Nc3ccc(F)cc3)C(C)C2)c(F)cc2c(=O)c(C(=O)O)cn(C3CC3)c12 (configuration not stated) ?
Cav32 inh: 3.6*; PostGolgi yeast: -3.6; PostGolgi ctrl: 2.1

Results for FC(F)C(F)(F)C(F)(F)C(F)(F)c1cc(-c2ccccc2)n[nH]1 ?
TNAP act DEA: 0.7; Cav32 inh: -1.8; hDAT+cocaine: -0.778; PostGolgi yeast: 1.0; PostGolgi ctrl: 46.4*; Smad3 inh: -5.4

How did COc1ccc(Cl)cc1NC(=O)N(C)Cc1c(C)nn(C)c1C do in these assays?
TNAP act DEA: 1; Cav32 inh: -1.15; hDAT+cocaine: -2.36; PostGolgi yeast: 3.1; PostGolgi ctrl: 0.1; Smad3 inh: 4.4

Results for C#CCNC(=O)C1=C[C@H](c2csc3ccccc23)C[C@H](OCc2ccc(CO)cc2)O1 ?
Cav32 inh: -1.48; hDAT+cocaine: 0.304

What do the screens show for `Cc1ccc(C(=O)c2ccc(O)cc2)cc1C`?
TNAP act DEA: 1; Cav32 inh: -1.74; hDAT+cocaine: 0.14; PostGolgi yeast: 2.0; PostGolgi ctrl: 20.8

What do the screens show for `Cc1ccc(NN2C(=O)C=C(c3ccc(Cl)cc3)C2=O)cc1`?
Cav32 inh: 0.641; hDAT+cocaine: -0.598; PostGolgi yeast: 106.4*; PostGolgi ctrl: 99.4*; Smad3 inh: 4.6

How did COc1ccc(NC(=O)N2CCN(c3nc(-c4cccc(OC)c4)cs3)CC2)cc1 do in these assays?
TNAP act DEA: 1; Cav32 inh: -1.74; hDAT+cocaine: 1.34; PostGolgi yeast: -16.9; PostGolgi ctrl: 41.5*; Smad3 inh: 10.5

What do the screens show for `Clc1ccc(OCc2nc(-c3ccncc3)no2)cc1`?
Cav32 inh: 0.218; hDAT+cocaine: -0.0858; PostGolgi yeast: -3.5; PostGolgi ctrl: 8.0; Smad3 inh: -6.2

Results for O=S(=O)(c1ccc(Cl)c(Cl)c1)c1snnc1-c1ccccc1 ?
Cav32 inh: -1.5; hDAT+cocaine: -0.487; PostGolgi yeast: 24.6; PostGolgi ctrl: 52.2*; Smad3 inh: 3.7

How did O=C(NC1CC1)C1CC(=O)N(C2CCCCC2)C1 (configuration not stated) do in these assays?
TNAP act DEA: 0.9; hDAT+cocaine: 0.852; PostGolgi yeast: -0.2; PostGolgi ctrl: 5.3; Smad3 inh: 8.8

How did O=C(Cn1c(NCCO)nc2ccccc21)NCCc1ccccc1 do in these assays?
TNAP act DEA: 1; Cav32 inh: 0.578; hDAT+cocaine: -0.848; PostGolgi yeast: -1.3; PostGolgi ctrl: 37.9*; Smad3 inh: 5.2

Results for CS(=O)(=O)c1ccc(Sc2nc3ccccc3[nH]2)c([N+](=O)[O-])c1 ?
Cav32 inh: 1.27; hDAT+cocaine: -0.478; PostGolgi yeast: 8.2; PostGolgi ctrl: 5.8; Smad3 inh: -2.4

Results for CCN1CCc2c(C#N)c(NCc3ccccc3)nc(N(CC)CC)c2C1 ?
TNAP act DEA: 0.9; Cav32 inh: -4.17*; hDAT+cocaine: 1.22; PostGolgi yeast: -1.5; PostGolgi ctrl: 4.8; Smad3 inh: -5.0

How did O=[N+]([O-])c1cc(S(=O)(=O)C(F)(F)F)ccc1Sc1nc2ccccc2s1 do in these assays?
Cav32 inh: 0.517; hDAT+cocaine: -1.92; PostGolgi yeast: 40.8*; PostGolgi ctrl: 92.3*

What do the screens show for `O=C1c2ccccc2CCCC12N=NCC2c1cccc2ccccc12` (configuration not stated)?
PostGolgi yeast: 6.3; PostGolgi ctrl: 32.5*

How did CCCCCC(=O)NC(NC(=S)NC1CCS(=O)(=O)C1)C(Cl)(Cl)Cl (configuration not stated) do in these assays?
Cav32 inh: 1.62; hDAT+cocaine: -2.97*; Smad3 inh: -9.6

How did CNC(=O)c1sccc1SCc1c(Cl)cccc1Cl do in these assays?
Cav32 inh: -1.56; hDAT+cocaine: 0.176; PostGolgi yeast: -3.7; PostGolgi ctrl: 46.0*; Smad3 inh: -14.5

How did O=C(c1ccccc1)c1ccc(OCC(O)CN2CCCCC2)cc1 (configuration not stated) do in these assays?
TNAP act DEA: 0.9; Cav32 inh: 0.809; hDAT+cocaine: -0.31; PostGolgi yeast: -2.1; PostGolgi ctrl: -6.9; Smad3 inh: 8.7
